These results are taken from PubChem BioAssay (NCI).

Holding throughout (experiment): NCI-60 one-dose screen, 48 h (100 = growth as untreated, 0 = no growth, -100 = all killed)
Conditions in all cases: 10 µM unless noted

The test system of assay [1] is NCI-H23 lung.
The test system of assay [2] is NCI-H226 lung.
Assay [3] concerns HOP-62 NSCLC.
In assay [4] the test system is NCI-H460 lung.
The subject of assay [5] is HOP-92 NSCLC.
The subject of assay [6] is NCI-H522 lung.
In assay [7] the test system is 786-0 renal.
The test system of assay [8] is COLO 205 colon.
Assay [9] deals with A549/ATCC NSCLC.

Molecules are shown by their SMILES. The panel holds about 83,000 compounds, 20% with a hit somewhere; the sample as a whole holds those more often.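 Cells were grown in 96-well plates and exposed to the test compound at a single concentration for 48 hours; results are reported as percent growth, with values below 10 considered active.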 Values without a mark were called inactive. Activity calls are given as the source filed them.

For the molecule `C=C(C)[C@@H]1CC[C@]2(C(N)=O)CC[C@]3(C)[C@H](CC[C@@H]4[C@@]5(C)C/C(=C/c6cccnc6)[C@H](O)C(C)(C)[C@@H]5CC[C@]43C)[C@@H]12`, the growth in assay [1] was 28.1% [100 µM]; in [2] it was 22.8% [100 µM]; in assay [3], 27.5% [100 µM]; in assay [4], 5.04% [100 µM] (active); in assay [5], 23.4% [100 µM]; in assay [6], 8.63% [100 µM] (active). The growth in assay [7] was 22.7% [100 µM]; in assay [8] it was -36.6% [100 µM] (active).
As for `Fc1cc2[nH]ncc2c2c3c(c(-c4cn[nH]c4)nc12)CCCC3`, the growth in assay [1] was -14.5% (active); in assay [2], 1.53% (active); in [3] it was -10.6% (active); in assay [4], 1.29% (active); in assay [5], -7.43% (active); in assay [6] it was -9.92% (active). Moreover, the growth is 12.1% in assay [7] and -43.8% (active) in [8].
Consider `COc1cc(NCc2cn(-c3ccc(C(=O)O)cc3)nc2-c2ccc(C(=O)O)cc2)cc(OC)c1OC`, for which the growth in assay [1] was 107%; in assay [2], 99.3%; in assay [3], 98.6%; in [4] it was 99.9%; in [5] it was 68.1%; in [6] it was 101%. Besides, the values for the growth in [9], in [7] and in [8] were 102%, 90.8% and 108%, respectively.
As for `NC(=S)Cc1ccccc1`, the growth in assay [1] is 102%; in assay [2] it was 96.8%; in [3], 98.1%; in assay [4] it was 106%; in assay [5], 108%; in assay [6], 92%. Moreover, the growth in assay [9] is 99.7%; in assay [7], 99.6%; in assay [8] it was 108%.
`O=C1NC(=O)C(Cc2ccc(OCc3ccc(-c4cc(F)c(F)c(F)c4)cc3)cc2)S1` (stereo unspecified): the growth was 80.9% in assay [1]; 82.5% in assay [2]; 91.7% in assay [3]; 92% in [4]; 98.2% in [5]; 49.5% in [6]. Moreover, the growth was 73.2% in assay [9], 95.5% in [7] and 97.6% in [8].
For `CCOC(=O)n1cc(C2=C(c3ccc(OC)c(OC)c3)COC2=O)c2ccccc21`, the growth was 39.3% in assay [1]; 55.5% in assay [2]; 26.1% in assay [3]; 8.64% (active) in assay [4]; 5.33% (active) in assay [5]; -23.6% (active) in [6]. Further, the growth in assay [9] was 17.8%; in assay [7] it was 23.5%; in assay [8] it was -60.7% (active).
As to `CCn1cc(-c2ccnc(NCCNS(=O)(=O)c3ccc(Br)cc3)c2)c(-c2cccc(OC)c2)n1`, the growth in assay [1] is -96.1% (active); in assay [2], 72.9%; in assay [3], 81.4%; in [4], 78.4%; in [5], 51.1%; in [6], 56.7%. Also, the growth in assay [9] was 62.4%; in assay [7], 71.3%; in assay [8] it was 93.5%.
In the case of `CCN(CC)CCS(=O)(=O)CCNc1ccnc2cc(Cl)ccc12`, the growth in assay [1] is -18.4% (active); in assay [2], 30.1%; in [3], 22.5%; in assay [4] it was 2.87% (active); in assay [5], 26.4%; in [6] it was -50.5% (active). In addition, the growth in [9] is 71.9%; in assay [7], 10.2%; in assay [8], -44.5% (active).
As to `O=S(=O)(NCc1ccccc1)c1ncnc2nc[nH]c12`, the growth in assay [1] was 106%; in assay [2] it was 99.4%; in assay [3] it was 103%; in assay [4], 117%; in [5], 117%; in assay [6], 95.5%. For the same molecule, the growth in assay [9] is 86.5%; in assay [7], 107%; in assay [8], 109%.
With `CC(C)(C)c1cc(C(=O)Nc2ccc(C(=O)NCCN)cc2)cc(C(C)(C)C)c1`, the growth in assay [1] was 85%; in assay [2] it was 84.2%; in assay [3], 67%; in [4], 3.53% (active); in assay [5], 26.1%; in assay [6], 40.3%. Moreover, the growth is 39.3% in assay [9], 32.2% in assay [7] and -77.7% (active) in assay [8].
On to `C=C(C)[C@@H]1CC[C@]2(C)[C@H](C(=O)C=C3[C@@H]4C[C@](C)(C(=O)N5CCN(C)CC5)CC[C@]4(C)CC[C@]32C)[C@@]1(C)CCC#N`, for which the growth is -73.6% [100 µM] (active) in [1]; -68.4% [100 µM] (active) in [2]; -84.5% [100 µM] (active) in assay [3]; -89.9% [100 µM] (active) in [4]; -45.6% [100 µM] (active) in [5]; -68.9% [100 µM] (active) in assay [6]. Besides, the growth in assay [9] is -67.3% [100 µM] (active); in assay [7], -85.5% [100 µM] (active); in [8], -69.4% [100 µM] (active).
Take `CCCCCN(CCCCC)CCCCCCCCN1CCCc2ccccc21`: the growth in assay [1] is 76%; in assay [2], 97.6%; in assay [3] it was 109%; in assay [4], 96%; in [5], 88%; in assay [6], 34.6%. The growth was 95.8% in assay [9], 96.6% in [7] and 88.5% in assay [8].
